Assay outcomes from PubChem BioAssay.
This is one part of a sample in which hits are shown more often than they occur.
CHX counter – counter-screen hit for Shiga toxin inhibitors, cycloheximide | cell reporter, cycloheximide protein synthesis inhibition counterscreen | max response, % | 300,000 compounds, 12% hits | AID 2314; in the data active = max response mostly above about 13%, no sharp cut-off; inactive = mostly below about 14%; note: read at 38.3 µM for the half of the compounds with a filed dose
AmpC inh no detg – inhibitors of E. coli AmpC beta-lactamase without detergent; P00811; AmpC nitrocefin hydrolysis, absorbance 480 nm, 0.0001% Triton; Potency, µM (titrated, usually from 57.1 µM), usual class: inhibitors; 330,000 compounds, 0.52% hits; note: nearly all actives have a fitted effect of over 20% in size
Target sequence (P00811 whole entry, looked up): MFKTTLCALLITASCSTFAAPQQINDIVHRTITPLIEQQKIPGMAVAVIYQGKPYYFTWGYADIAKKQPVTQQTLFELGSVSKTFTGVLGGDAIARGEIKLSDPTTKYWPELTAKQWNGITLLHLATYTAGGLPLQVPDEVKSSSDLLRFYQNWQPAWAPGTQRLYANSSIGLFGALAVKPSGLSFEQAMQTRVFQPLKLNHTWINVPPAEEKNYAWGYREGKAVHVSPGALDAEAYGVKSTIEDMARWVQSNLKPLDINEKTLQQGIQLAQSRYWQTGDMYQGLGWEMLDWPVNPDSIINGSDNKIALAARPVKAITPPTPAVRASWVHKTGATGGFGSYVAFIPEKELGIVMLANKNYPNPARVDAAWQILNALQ
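AmpC (5.3 nM in the dispensed reagent) in 20 mM phosphate pH 7.0 with 0.01% (detergent screen) or 0.0001% Triton X-100 was preincubated with compounds for 15 min at room temperature. Nitrocefin was then added from an 800 uM solution, and hydrolysis was followed at 480 nm.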
AmpC inh detg – inhibitors of E. coli AmpC beta-lactamase with detergent | P00811 | AmpC hydrolysis of nitrocefin, absorbance 480 nm, 0.01% Triton | Potency, µM (doses to about 114 µM), hits mostly inhibitors | 370,000 compounds, 0.041% hits | AID 485294; note: nearly all actives have a fitted effect of over 25% in size
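AmpC (5.3 nM in the dispensed reagent) in 20 mM phosphate pH 7.0 with 0.01% (detergent screen) or 0.0001% Triton X-100 was preincubated with compounds for 15 min at room temperature. Nitrocefin was then added from an 800 uM solution, and hydrolysis was followed at 480 nm.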
Shiga toxin inh – Shiga toxin inhibition; 290,000 compounds, 9.2% hits; AID 2315; inhibition, % at 38.7 µM; Vero cells, Shiga toxin protein synthesis inhibition reporter; in the data active = inhibition mostly above about 28%, no sharp cut-off; inactive = mostly below about 43%
AMA1 RON2 block – inhibitors of Plasmodium falciparum AMA1-RON2 interaction; AlphaScreen AMA1-biotinylated RON2 peptide binding; Potency, µM (series often up to 58.2 µM), usual class: inhibitors; 360,000 compounds, 0.2% hits; AID 720542; note: nearly all actives have a fitted effect of over 45% in size
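AMA1 (3D7) with his tag at 25 nM final met compounds first, then biotinylated RON2 peptide at 25 nM; detection used donor plus acceptor beads, 10 µg/mL apiece, read by AlphaScreen after 30 min at room temperature.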
SARS PLpro yeast – inhibitors of SARS-CoV papain-like protease in yeast. S. cerevisiae expressing SARS-CoV PLpro, growth rescue. Potency, µM (highest dose often 32.9 µM), hits mostly activators. 330,000 compounds, 0.19% hits; calls by dose curve; note: nearly all actives have a fitted effect of over 55% in size
Hits are given with their value; . = inactive; ? = inconclusive; / = no result shown; [ ] = remark or other dose. Unless noted, calls come from the whole dose curve; as a rule, active = well fitted curve in the direction sought with a large enough effect; inconclusive = small, poorly fitted or top-dose-only effect, or another doubt; inactive = no such curve, though single readings can be large; an effect the other way counts as inactive or inconclusive.

SMILES | CHX counter | AmpC inh no detg | AmpC inh detg | Shiga toxin inh | AMA1 RON2 block | SARS PLpro yeast
CC(C)C(NC(=O)c1cccs1)C(=O)NC1CCCCC1 (centres undefined) | . | . | . | . | . | .
CCN(CC)CCCN1CC(O)=C(c2nc3ccccc3s2)C1=N | . | . | . | . | . | .
COc1ccc(/C=N/NC(=O)c2ccccc2OC)cc1COc1ccc(C)cc1 | . | . | ? | . | . | .
CCC[N+]1(CC#CC2(O)CCCCC2)CCOCC1 | . | . | ? | . | . | .
O=C(NC(=S)Nc1ccc(F)cc1)C1CCCCC1 | 23 | . | . | 89 | . | .
O=C(Nc1cccc(-c2nc3cccnc3s2)c1)c1ccco1 | 20 | . | . | 57 | . | .
Nc1nnc(-c2cccnc2)s1 | . | . | . | . | . | .
O=C(OCC(=O)N1CCCc2ccccc21)c1cccnc1Cl | . | . | . | . | . | .
COc1ccccc1-c1nc(-c2ccc(Br)o2)no1 | 97 | . | . | 146 | . | .
Cc1ccc(NC(=S)NN2CCN(C)CC2)cc1 | . | . | ? | . | . | .
O=C(NCc1cccs1)c1cc(-c2ccccc2)on1 | 30 | . | . | 118 | . | .
Brc1ccccc1OCCOc1cccc2cccnc12 | 16.4 | .[2.29 µM] | ? | 68.0 | . | .
CCOc1ccc(C(=O)Nc2ccc3c(c2)OCCO3)cc1[N+](=O)[O-] | . | . | ? | . | . | .
CN(C)Cc1c(O)ccc2c(=O)c(-c3ccc(Cl)cc3)coc12 | 14 | . | . | . | . | ?
COC(=O)c1sc(NC(=O)c2cc(-c3ccccc3)nc3ccccc23)c(C#N)c1C | . | . | 56µM | . | . | .
O=C1c2cccc3cccc(c23)C(=O)N1CCc1ccccc1 | 51 | . | . | 95 | . | .
COc1ccccc1NC(=O)c1ccc(NS(=O)(=O)c2cccc3cccnc23)cc1 | . | 7.94µM | . | . | . | .
N#CC(C#N)=C/C=C(\Nc1ccc(Cl)cc1)c1ccc(Cl)cc1 | . | . | . | . | . | .
COc1ccc(OCCSc2nc3ccccc3n2CC(=O)N2CCOCC2)cc1 | / | / | . | / | / | /
COc1cccc(C(=O)OCC(=O)c2ccc(Br)s2)c1 | 53 | . | . | 88 | . | .
O=C(NC1CCS(=O)(=O)C1)c1ccc(-c2ccc(Br)cc2)o1 (centres undefined) | 18.9 | . | . | . | . | .
O=C(c1ccc(COc2ccccc2Cl)o1)N1CCOCC1 | . | . | . | . | . | .
CN(Cc1ccccc1)S(=O)(=O)c1ccc(OCC(=O)Nc2cccc([N+](=O)[O-])c2)cc1 | . | . | . | . | . | .
O=C(Nc1ccc(Cl)cc1)OCc1ccccn1 | 28.5 | . | . | 77.9 | . | .
CC(=O)N(C(C)=O)c1nc(-c2ccccc2)cn1/N=C/c1ccccc1 | . | . | . | . | . | .
SMILES | CHX counter | AmpC inh no detg | AmpC inh detg | Shiga toxin inh | AMA1 RON2 block | SARS PLpro yeast
O=C(CSCc1ccc(Cl)cc1)Nc1ccc2c(c1)OCO2 | . | . | . | . | . | .
COc1ccc(C(=O)CC(=O)C(=O)Nc2ccc(Cl)cc2)cc1 | 14 | . | . | . | . | .
Cc1ccc(C(=O)/C=C/Nc2cccc(O)c2)cc1 | 9.7 | ? | . | . | . | .
CCOc1ccc(NC(=O)Cn2cncc2-c2ccc([N+](=O)[O-])cc2)cc1 | . | . | . | . | . | .
O=C(/C=C/c1ccccc1Cl)NNC(=O)c1cccs1 | 32 | . | . | . | . | .
Cc1cc(C)cc(NC(=O)N2CCc3ccccc3C2)c1 | 36 | . | ? | 75 | . | .
COc1ccc(C(C)=O)cc1COC(=O)[C@H](Cc1ccccc1)NC(=O)c1ccco1 | / | . | / | / | . | .
O=C(OCC(=O)c1ccc[nH]1)c1ccccc1 | 47.3 | . | . | 117.9 | . | .
Cc1nn(-c2ccc(Cl)cc2Cl)c(=O)c2ccccc12 | . | . | . | . | . | .
CCOC(=O)C1(Cc2ccc(OC)cc2)CCN(S(C)(=O)=O)CC1 | 47 | . | . | 50 | . | .
O=C(Nc1ccc(Cl)cc1)OC1CN2CCC1CC2 (centres undefined) | 27 | . | . | 42 | . | .
COc1ccccc1C(=O)n1nc(-c2ccccc2)nc1NCc1ccco1 | 21 | . | . | . | . | .
COc1ccccc1N1CCN(/N=C(\C)c2ccc(O)cc2)CC1 | 28 | . | . | 43 | . | .
COC(=O)c1c(NC(=O)c2ccc([N+](=O)[O-])o2)sc2c1CCN(C(C)C)C2 | 23 | . | ? | . | . | .
C/C(=N\Nc1ccc(C(F)(F)F)cn1)c1ccncc1 | 24 | . | . | 101 | . | .
Cc1noc(C)c1COc1ccc(C(=O)Nc2ccccc2)cc1 | . | . | . | . | . | .
CSc1ncc(C(=O)NCc2ccccc2F)c(-c2ccccc2)n1 | / | / | . | / | / | /
C/C(N)=C(/C#N)C(=O)COc1ccc(Cl)cc1Cl | 48 | . | . | . | . | .
COc1ccc(N=C2SC(CC(=O)Nc3cccc(Cl)c3)C(=O)N2Cc2ccco2)cc1 (centres undefined) | 37 | . | ? | 16 | .[11.6 µM] | .
CC(=Nc1ccc(O)cc1)c1sc2ccccc2c1O | 48 | . | . | 95 | . | .
COc1ccc(NC(=O)CC2CCCC2)cc1OC | . | . | . | . | . | .
COc1cc2c(cc1NC(=O)CSc1nc3ccc(C)cc3[nH]1)oc1ccccc12 | . | ? | . | . | / | .
COc1ccccc1N1CCN(CCC(=O)Nc2ccc3c(c2)OCO3)CC1 | . | . | ? | . | . | .
Oc1csc(Cc2nc(-c3ccccc3F)cs2)n1 | 47 | ? | . | 78 | . | .
COc1ccc(CCn2c(SCC(=O)Nc3cc(C)on3)nc3ccsc3c2=O)cc1OC | . | 0.32µM | . | . | . | .
SMILES | CHX counter | AmpC inh no detg | AmpC inh detg | Shiga toxin inh | AMA1 RON2 block | SARS PLpro yeast
Cc1noc(NS(=O)(=O)c2ccc(N/C=C\C(=O)c3ccc(Br)cc3)cc2)c1C | 19 | . | . | 58 | . | .
Cc1ccc2c(c1)sc(=NC(=O)C1CC1)n2C | 44.7 | . | . | 88.8 | . | .
COc1ccccc1-n1c(CCn2nc(C)c(Br)c2C)n[nH]c1=S | . | . | . | . | . | .
O=C(NC(=S)Nc1cccc2cccnc12)c1ccccc1 | . | . | . | . | . | .
COc1ccc(C2CC(c3ccc(F)cc3)=NN2c2ccccc2)cc1OC (centres undefined) | 26 | . | . | 90 | . | .
CC(NC(=O)c1ccnc(C(C)(C)C)c1)c1ccccc1 (centres undefined) | . | . | . | . | . | .
Cc1cccc(CN2CCN(C3CN(Cc4ccc(F)cc4)S(=O)(=O)C3)CC2)c1 (centres undefined) | / | / | / | / | . | /
COc1cccc(/C=N/NC(=O)c2cccs2)c1 | 47 | . | . | 127 | . | .
CCc1ccc(NC(=S)Nc2cccc3cnccc23)cc1 | 35.7 | . | . | 65.5 | . | .
Nc1ncnc2c1ncn2C1CCCC(CO)O1 (centres undefined) | / | / | / | / | . | /
CCOC(=O)c1nn(-c2ccccc2)c(=O)c2c(N)scc12 | . | . | ? | . | . | .
